# From PubChem BioAssay (EPA / NIEHS)
# The source made the active and inactive calls. The calls were made as follows: active = hit-call score of the fitted dose curve at least 0.9, where 1 is the maximum; inactive = score below 0.9.
# Read-out: Paternally Expressed 10 (PEG10), PEG10 (gene 23089)
# Assay: LTEA_HepaRG_PEG10: Life Technologies and Expression Analysis (LTEA) Assay for Paternally Expressed 10 (PEG10) using HepaRG (AID 2283520);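 as to AC50: PEG10 transcript by qRT-PCR normalised to ACTB GAPDH and POLR2A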
# Conditions: mRNA level, 48 h; actives raise or lower the signal
# Experimental: LTEA_HepaRG is a cell based, multiplexed-readout assay that uses HepaRG, a human liver cell line, with measurements taken at 48 hours after chemical dosing on a 96-well plate.LTEA_HepaRG_PEG10 is one of 102 assay component(s) measured in the LTEA HepaRG cell culture assay. It is a marker of Cell proliferation, survival, death.Data from the assay component LTEA_HepaRG_PEG10 was analyzed into 1 endpoint. This assay endpoint, LTEA_HepaRG_PEG10, was analyzed with bidirectional fitting relative to DMSO as the negative control and baseline of activity. Using a type of inducible reporter, measures of mRNA induction for gain or loss-of-signal activity can be used to understand regulation of transcription factor activity. To generalize the intended target to other relatable targets, this assay endpoint is annotated to the dna binding intended target family, where the subfamily is xenobiotic metabolism.
# A total of 1060 chemcials from the ToxCast library were tested in eight-point concentration-response experiments. Cell culture and cytotoxicity assays were conducted at Thermo Fisher Scientific's Custom Services facility (Madison, WI). A single lot of human HepaRG cells (Thermo Fisher Scientific, Frederick, MD) was used for the cell culture experiments. 96-well format collagen type I coated plates of human HepaRG cells were prepared using established methods. Briefly, cryopreserved HepaRG cells were thawed, plated at a density of approximately 100,000 cells/well in HepaRG Thaw, Plate, and General Purpose media (HPRG770, Thermo Fisher Scientific), and incubated for 48 hours. 0.5% DMSO was selected as vehicle control to balance the requisite need of DMSO in HepaRG cultures to maintain differentiation (for example, baseline metabolism, proportions of hepatocytes vs. cholangiocytes), while enabling further hepatic receptor pathway activation (for example, PXR and CAR) in response to chemical exposure. 48 hours after plating, the culture medium was replaced with HepaRG Serum-Free Incudtion Media. Cells were exposed to each test chemical in duplicate and maintained in CO2 incubators for another 48 hours. Chemical plates were thawed to room temperature and 200x concentrations of treatment groups were prepared. 8-point conentration-reponse curves were made with the highest exposure at 100 uM, followed by half-log dilutions, all in 0.5% DMSO. Each test plate contained variouse controls, induction positive controls (1mM phenobarbital), cytotoxicity positive controls ([…] aflatoxin B1), vehicle controls (0.5% DMSO), and total lysis controls (0.5% DMSO). Cell morphology images were taken using an Essen IncuCyte FLR automated microscope, with six 96-well plates imaged in about 24 minutes. Images were captured and exported and JPEG files. Spent culture media was transfered to black-well plates for the LDH assay, and remaining media was sorted at -80 C for later use. Cells were treated with RLT buffer and frozen until shipped for gene expression analysis. Total RNA was isolated from the cell suspension in 75 uL of Buffer RLT (Qiagen, Germantown, MD 20874) by Quintiles/Expression Analysis (Durham, NC) using a custom isolation procedure. Total RNA from each plate well was transferred to a preamplification plate. Fluidigm's 96.96 Dynamic ArrayTM (Fluidigm, Amsterdam, the Netherlands) technology was used for gene expression analyses by quantitative reverse transcription polymerase chain reaction (qRT-PCR, performed by Quintiles/Expression Analysis, Durham, NC)89. Standard TaqManTM Assays (Applied Biosystems/ThermoFisher Scientific, Foster City, CA) were used to assess the expression of 93 genes selected based on their selectivity and sensitivity to important hepatic receptors known to be modulated by environmental chemicals; importance in human hepatocyte functionality; and hepatotoxicity. […]
SMILES,outcome,AC50
Cc1ccn2nc(S(=O)(=O)Nc3c(F)cccc3F)nc2n1,inactive,
C#CCC1=C(C)C(OC(=O)C2C(C=C(C)C)C2(C)C)CC1=O (stereo not given),inactive,
CCc1cnc(C2=NC(C)(C(C)C)C(=O)N2)c(C(=O)O)c1 (stereo not given),inactive,
CCc1cccc(CC)c1N(COC)C(=O)CCl,inactive,
CC(C)N(C(=O)SCC(Cl)=C(Cl)Cl)C(C)C,inactive,
C[N+]1(C)CCCCC1,inactive,
CCCCN(CC)c1c([N+](=O)[O-])cc(C(F)(F)F)cc1[N+](=O)[O-],inactive,
CCCOCC(=Nc1ccc(Cl)cc1C(F)(F)F)n1ccnc1,,28.3 µM (active)
COc1cccc(C(=O)NN(C(=O)c2cc(C)cc(C)c2)C(C)(C)C)c1C,inactive,
CON=C(C(=O)OC)c1ccccc1CON=C(C)c1cccc(C(F)(F)F)c1,inactive,
CSc1nnc(C(C)(C)C)c(=O)n1N,inactive,
C=C(C)[C@H]1Cc2c(ccc3c2O[C@@H]2COc4cc(OC)c(OC)cc4[C@@H]2C3=O)O1,,0.173 µM (active)
Cc1nn(-c2cc(NS(C)(=O)=O)c(Cl)cc2Cl)c(=O)n1C(F)F,inactive,
CCCSP(=O)(OCC)SCCC,inactive,
C#CC(C)(C)NC(=O)c1cc(Cl)cc(Cl)c1,,50 µM (active)
CC(Oc1cccc(Cl)c1)C(=O)O (stereo not given),inactive,
C[Si](Cn1cncn1)(c1ccc(F)cc1)c1ccc(F)cc1,inactive,
CC(C)=CC1C(C(=O)OCN2C(=O)C3=C(CCCC3)C2=O)C1(C)C (stereo not given),inactive,
CCOP(=S)(OCC)Oc1ccc([N+](=O)[O-])cc1,inactive,
CCCOc1nn(C(=O)NS(=O)(=O)c2ccccc2C(=O)OC)c(=O)n1C,inactive,

SMILES,outcome,AC50
O=C(O)c1cc(Oc2ccc(C(F)(F)F)cc2Cl)ccc1[N+](=O)[O-],,50 µM (active)
CCCCSP(=O)(SCCCC)SCCCC,inactive,
O=c1ccc(=O)[nH][nH]1,inactive,
COP(=O)(OC)SCn1c(=O)oc2cc(Cl)cnc21,,62.4 µM (active)
CN(C)C(=O)Nc1cccc(C(F)(F)F)c1,inactive,
CC(COc1ccc(Oc2ccccc2)cc1)Oc1ccccn1 (stereo not given),inactive,
CCC(=O)Nc1ccc(Cl)c(Cl)c1,,65 µM (active)
CC(C1CC1)C(O)(Cn1cncn1)c1ccc(Cl)cc1 (stereo not given),inactive,
CCOP(=O)(NC(C)C)Oc1ccc(SC)c(C)c1 (stereo not given),,50 µM (active)
COP(=O)(OC)C(O)C(Cl)(Cl)Cl (stereo not given),inactive,
CCOP(=S)(OCC)Oc1cc(C)nc(C(C)C)n1,,50 µM (active)
CSC1=N[C@@](C)(c2ccccc2)C(=O)N1Nc1ccccc1,,20.1 µM (active)
COP(=O)(OC)OC(Br)C(Cl)(Cl)Br (stereo not given),inactive,
CCNc1nc(Cl)nc(NC(C)(C)C#N)n1,,26.5 µM (active)
COc1cc(OC)nc(Sc2cccc(Cl)c2C(=O)O)n1,inactive,
CCOP(=S)(Oc1cnc(C(C)(C)C)nc1)OC(C)C (stereo not given),,13.3 µM (active)
CCOP(=O)(OCC)Oc1cc(C)nc(C(C)C)n1,inactive,
CCC(=NOC/C=C/Cl)C1=C(O)CC(C2CCOCC2)CC1=O (stereo not given),inactive,
CCc1cccc(C)c1N(C(=O)CCl)C(C)COC (stereo not given),inactive,
CNC(=O)ON=C(SC)C(=O)N(C)C,inactive,
